Results: PubChem BioAssay (NCATS)
Several values for one entry are separate records, joined by “and”; a condition that tells them apart may be missing. Equal entries are not always repeated. Inconclusive results are not listed. A call without a number means that no potency is given here. More than one record can exist for a structure, and the calls need not agree. Activity calls are given as the source filed them. Unless noted, calls come from the whole dose curve; as a rule, active = well fitted curve in the direction sought with a large enough effect; inconclusive = small, poorly fitted or top-dose-only effect, or another doubt; inactive = no such curve, though single readings can be large; an effect the other way counts as inactive or inconclusive.

Tests used:
[1] = molecular target: Protein phosphatase 1D (Homo sapiens) (UniProt O15297); assay: RapidFire Mass Spectrometry qHTS Assay for Modulators of WT P53-Induced Phosphatase 1 (WIP1) (AID 1347424);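 note: amount of dephosphorylated VEPPL-S-QETFS peptide product formed by WIP1; series mostly up to about 63 µM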
Chain of Protein phosphatase 1D (Homo sapiens) (O15297 whole entry, looked up): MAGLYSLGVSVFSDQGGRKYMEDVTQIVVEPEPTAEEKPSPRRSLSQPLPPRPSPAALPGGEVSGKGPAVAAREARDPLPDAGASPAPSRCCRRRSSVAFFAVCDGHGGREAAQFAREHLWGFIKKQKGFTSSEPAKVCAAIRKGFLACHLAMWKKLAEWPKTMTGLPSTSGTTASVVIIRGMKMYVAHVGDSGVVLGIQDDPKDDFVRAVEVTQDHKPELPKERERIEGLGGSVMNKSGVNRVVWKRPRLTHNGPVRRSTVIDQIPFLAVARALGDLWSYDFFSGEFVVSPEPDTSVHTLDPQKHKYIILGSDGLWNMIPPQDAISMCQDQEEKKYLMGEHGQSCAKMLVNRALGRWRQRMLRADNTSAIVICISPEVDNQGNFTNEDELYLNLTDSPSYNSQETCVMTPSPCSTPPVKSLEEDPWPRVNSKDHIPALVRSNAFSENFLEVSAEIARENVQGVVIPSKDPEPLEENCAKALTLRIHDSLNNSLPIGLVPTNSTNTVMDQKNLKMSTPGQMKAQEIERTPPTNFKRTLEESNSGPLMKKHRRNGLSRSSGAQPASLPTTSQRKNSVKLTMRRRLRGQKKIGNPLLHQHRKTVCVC
Method in brief: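 WIP1 (10 nM final) was preincubated 1 h at room temperature with compounds in Tris-HCl pH 7.5, 30 mM MgCl2, TCEP, EGTA, BSA; 2 uM VEPPL-pS-QETFS phosphopeptide was added for 5 min, quenched with formic acid, and dephosphorylated product quantified by RapidFire MS.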

[2] = molecular target: Protein phosphatase 1D (Homo sapiens) (UniProt O15297); assay: Rhodamine-PBP qHTS Assay for Modulators of WT P53-Induced Phosphatase 1 (WIP1) (AID 1347425)
Method in brief: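 WIP1 (5 nM final) was preincubated with compound for 1 hour at room temperature. It then dephosphorylated 10 uM VEPPL-pS-QETFS peptide in Tris-HCl pH 7.5 with 30 mM MgCl2. Released Pi was detected by 10 uM Rh-PBP fluorescence (ex 525/em 598 nm) read at 1-min intervals for 11 min, as delta f1 - f0.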

[3] = molecular target: Calcium and integrin-binding protein 1 (Homo sapiens) (UniProt Q99828); assay: Primary qHTS for Identification of Calcium Integrin Binding Protein 1 (CIB1) Competitor (AID 1508620);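 note: GST tagged CIB1 binding a fluorescein labelled alphaIIb integrin peptide tracer; top concentration of the series differs between compounds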
Chain of Calcium and integrin-binding protein 1 (Homo sapiens) (Q99828 whole entry, looked up): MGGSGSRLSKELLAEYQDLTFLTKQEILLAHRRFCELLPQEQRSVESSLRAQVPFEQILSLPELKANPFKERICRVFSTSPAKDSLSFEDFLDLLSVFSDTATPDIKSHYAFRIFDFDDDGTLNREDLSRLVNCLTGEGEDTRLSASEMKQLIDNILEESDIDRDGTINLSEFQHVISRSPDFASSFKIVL
Method in brief: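 Fluorescence polarization competition: CIB1-GST (1 uM final) preincubated with compound 15 min at room temperature, then FITC-labeled alphaIIb peptide (100 nM final) added for another 15 min. Polarization read at Ex 480/Em 540.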

[4] = Primary qHTS for small molecule stabilizers of the endoplasmic reticulum resident proteome: Secreted ER Calcium Modulated Protein (SERCaMP) assay (AID 1508630)
Method in brief: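 GLuc-SERCaMP-expressing SH-SY5Y cells, pretreated 16 h with compound, are challenged with thapsigargin to empty ER calcium stores; after 4 h, coelenterazine is added directly to the medium and luminescence is imaged.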

[5] = A High-Content qHTS Against Drug Library for the Identification of Small Molecules that Inhibit DYT1 Early Onset Primary Dystonia-Associated Cell Pathology (AID 1645839; calls by dose curve; note: potency is the fitted concentration of half-maximal effect)
Method in brief: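 Readout: %pathology, the punctate EGFP-TorsinA distribution from imaging, as the primary channel and cell count as the toxicity counterscreen. HEK293 Flp-In cells expressing delE TorsinA were induced with tetracycline and treated with compound for 48 h.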

[6] = molecular target: Cytochrome P450 2D6 (Homo sapiens) (UniProt P10635); assay: Cytochrome P450 family 2 subfamily D member 6 (CYP2D6) small molecule antagonists: luciferase biochemical (cell-free) qHTS assay (AID 1645840; active = well fitted curve in the direction sought with a large enough effect in the repeat runs; an effect the other way counts as inactive or inconclusive; note: nearly all actives have a fitted effect of over 55% in size; note: potency is the fitted concentration of half-maximal effect)
Chain of Cytochrome P450 2D6 (Homo sapiens) (P10635 whole entry, looked up): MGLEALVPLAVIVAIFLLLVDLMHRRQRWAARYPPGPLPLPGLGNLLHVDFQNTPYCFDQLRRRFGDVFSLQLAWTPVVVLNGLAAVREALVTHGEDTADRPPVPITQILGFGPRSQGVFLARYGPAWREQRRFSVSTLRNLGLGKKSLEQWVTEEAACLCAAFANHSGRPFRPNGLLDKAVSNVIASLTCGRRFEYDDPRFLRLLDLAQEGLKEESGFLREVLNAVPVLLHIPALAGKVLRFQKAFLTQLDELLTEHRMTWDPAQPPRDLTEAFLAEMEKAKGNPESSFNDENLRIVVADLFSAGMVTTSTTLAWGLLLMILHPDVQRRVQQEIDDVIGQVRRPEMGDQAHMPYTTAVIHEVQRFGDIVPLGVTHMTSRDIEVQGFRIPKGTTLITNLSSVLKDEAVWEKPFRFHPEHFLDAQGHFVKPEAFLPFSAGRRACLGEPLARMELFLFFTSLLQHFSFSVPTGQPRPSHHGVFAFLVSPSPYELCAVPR
Method in brief: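 P450-Glo luminescent screen: recombinant CYP2D6 enzyme–proluciferin substrate mix preincubated with compound 10 min at room temperature, then NADPH regeneration added for 1 h at room temperature. Detection reagent added for 20 min; luciferin light read as relative luminescence units.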

[7] = molecular target: Cytochrome P450 2C9 (Homo sapiens) (UniProt P11712); assay: Cytochrome P450 family 2 subfamily C member 9 (CYP2C9) small molecule antagonists: luciferase biochemical (cell-free) qHTS assay (AID 1645842; active = well fitted curve in the direction sought with a large enough effect in the repeat runs; an effect the other way counts as inactive or inconclusive; note: nearly all actives have a fitted effect of over 55% in size; note: potency is the fitted concentration of half-maximal effect)
Chain of Cytochrome P450 2C9 (Homo sapiens) (P11712 whole entry, looked up): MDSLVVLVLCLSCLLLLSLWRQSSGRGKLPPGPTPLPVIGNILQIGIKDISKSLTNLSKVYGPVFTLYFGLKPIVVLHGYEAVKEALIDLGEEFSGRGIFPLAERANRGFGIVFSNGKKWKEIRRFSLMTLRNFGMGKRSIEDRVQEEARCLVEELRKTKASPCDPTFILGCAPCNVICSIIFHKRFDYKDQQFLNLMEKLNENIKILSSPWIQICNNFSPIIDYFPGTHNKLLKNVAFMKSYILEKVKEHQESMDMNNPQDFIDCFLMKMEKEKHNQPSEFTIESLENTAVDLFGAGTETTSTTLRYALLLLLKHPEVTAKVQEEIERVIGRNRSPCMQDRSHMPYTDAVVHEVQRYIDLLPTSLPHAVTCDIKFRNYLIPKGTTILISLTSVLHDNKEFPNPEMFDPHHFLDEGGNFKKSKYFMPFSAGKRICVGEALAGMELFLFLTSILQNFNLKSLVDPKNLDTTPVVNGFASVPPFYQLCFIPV
Method in brief: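 Luminescence, after 20 min with luciferin detection reagent, reflected CYP2C9 turnover during a 1 h NADPH-driven reaction at 37C. Enzyme-substrate mix contained 0.4% bovine serum albumin and was preincubated with compound 10 min at room temperature.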

[8] = Primary qHTS for inhibitors of nuclear receptor binding SET domain protein 2 (NSD2) in an isogenic RCH-ACV NSD2 p.E1099K mutant (9B) (AID 1645876); note: nearly all actives have a fitted effect of over 70% in size; note: potency is the fitted concentration of half-maximal effect
[9] = Primary qHTS for inhibitors of nuclear receptor binding SET domain protein 2 (NSD2) in an RCH-ACV wild type WT cells (2C) (AID 1645877); note: nearly all actives have a fitted effect of over 70% in size; note: potency is the fitted concentration of half-maximal effect
[10] = Primary qHTS for inhibitors of La Crosse Virus (LACV) - induced cell death in SH-SY5Y cells (AID 1508616);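 note: top concentration of the series differs between compounds; higher means more rescue of cells from virus-induced death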
Method in brief: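 SH-SY5Y cells (6000/well) plated 24 h, then given compounds by pin transfer and LACV at 0.01 MOI for 6 days at 37C. Viability measured by ATPLite luminescence, normalized to infected DMSO and uninfected DMSO.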

[11] = Validation qHTS assay for inhibitors of Activation Induced Cytidine Deaminase (AID): UDG Counterscreen signal (AID 1347427)
Method in brief: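 Counterscreen read of UDG activity (2 U/mL, 4/3x) in the FRET deamination format with AID (1 uM, 4/3x), DJC20/DJC23 substrates (250 nM, 4x), 4 h at room temperature. NaOH stop, fluorescence at 560 ex/665 em.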

[12] = molecular target: Single-stranded DNA cytosine deaminase (Homo sapiens) (UniProt Q9GZX7); assay: Validation qHTS assay for inhibitors of Activation Induced Cytidine Deaminase (AID): AID signal (AID 1347429)
Chain of Single-stranded DNA cytosine deaminase (Homo sapiens) (Q9GZX7 whole entry, looked up): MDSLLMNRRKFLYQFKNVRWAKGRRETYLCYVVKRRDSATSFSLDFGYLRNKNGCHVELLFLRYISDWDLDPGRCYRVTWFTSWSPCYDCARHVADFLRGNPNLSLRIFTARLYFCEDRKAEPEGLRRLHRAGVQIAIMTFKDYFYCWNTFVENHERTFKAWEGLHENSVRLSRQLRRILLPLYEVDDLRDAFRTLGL
Method in brief: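 FRET deamination assay: 1 uM AID (4/3x stock) with UDG, compound up to 114 uM, then 250 nM DJC20/DJC23 substrate (4x stock) for 4 hr at room temperature. NaOH added, 30 min; fluorescence read 540/590 nm.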

[13] = molecular target: Calcium and integrin-binding protein 1 (Homo sapiens) (UniProt Q99828); assay: Validation qHTS for Identification of Calcium Integrin Binding protein 1 (CIB1) Competitor (AID 1508618)
Method in brief: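 Fluorescence polarization with 1 uM CIB1-GST and 100 nM FITC-alphaIIb peptide in HEPES pH 7.4, NaCl, 5 mM CaCl2, Tween20. Compounds at up to 114 uM final, preincubated with protein 15 min; read after 15 min more at RT.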

[14] = Counterscreen qHTS for small molecule stabilizers of the endoplasmic reticulum resident proteome: GLuc-NoTag assay (AID 1508627);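 note: SH-SY5Y cells given compound then 100 nM thapsigargin to empty ER calcium; series mostly up to about 76 µM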
Method in brief: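 SH-SY5Y cells stably expressing constitutively secreted GLuc (no SERCaMP tag) were pre-incubated 5 h, treated with compound for 19 h, then 100 nM thapsigargin for 4 h at 37C; medium GLuc read by coelenterazine luminescence.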

[15] = Cell Viability qHTS for small molecule stabilizers of the endoplasmic reticulum resident proteome (AID 1508629); details: cell viability counter-screen, 100 nM thapsigargin for final 4 h;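 note: human SH-SY5Y neuroblastoma cells carrying the GLuc-SERCaMP reporter; compound exposure about 46 h in total before the viability read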
Papain (Carica papaya) = Papain (Carica papaya) (UniProt P00784); assay: Primary qHTS assay for inhibitors of the protease papain (AID 1645873);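 note: papain turnover of Z-FR-AMC read as the AMC fluorescence gain over 10 min; series mostly up to about 50 µM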
Chain of Papain (Carica papaya) (P00784 whole entry, looked up): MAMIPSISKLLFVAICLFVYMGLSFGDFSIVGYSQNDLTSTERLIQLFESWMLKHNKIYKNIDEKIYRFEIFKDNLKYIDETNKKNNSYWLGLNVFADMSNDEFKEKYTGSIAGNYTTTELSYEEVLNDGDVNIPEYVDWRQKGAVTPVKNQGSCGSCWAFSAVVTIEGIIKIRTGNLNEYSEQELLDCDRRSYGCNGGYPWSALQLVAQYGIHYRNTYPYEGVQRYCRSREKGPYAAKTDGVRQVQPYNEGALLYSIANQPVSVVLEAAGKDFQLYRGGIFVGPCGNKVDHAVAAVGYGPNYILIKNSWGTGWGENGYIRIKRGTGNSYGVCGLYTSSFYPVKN

CC[N+](CC)(CCNC(=O)C(=O)NCC[N+](CC)(CC)Cc1ccccc1Cl)Cc1ccccc1Cl
Potency [1]: inactive | outcome [2]: inactive | Potency [3]: inactive | Potency [4]: inactive | Potency [5]: inactive | Potency [6]: 15.5 µM (active) | Potency [7]: inactive | Potency [8]: inactive | Potency [9]: inactive

Oc1c(I)cc(Cl)c2cccnc12
Potency [1]: inactive | outcome [2]: inactive | Potency [10]: inactive | Potency [5]: 5.62 µM (active) | Potency [9]: 8.41 µM (active)

CCN(CCCc1ccccc1)CCCc1ccccc1
Potency [1]: inactive | outcome [2]: inactive | Potency [10]: inactive | Potency [3]: inactive | Potency [6]: 1.23 µM (active) | Potency [7]: inactive

COc1cc2c(cc1OC)C(=O)C(CC1CCN(Cc3ccccc3)CC1)C2 (centres undefined)
Potency [1]: inactive | outcome [2]: inactive | Potency [3]: inactive | Potency [4]: inactive | Potency [9]: 21.1 µM (active)

CC(C)(C(=O)c1cccnc1)c1cccnc1
Potency [1]: inactive | outcome [2]: inactive | Potency [3]: inactive | Potency [5]: inactive | Potency [6]: inactive | Potency [7]: inactive

Cc1cccn2c(=O)c(-c3nnn[nH]3)cnc12
Potency [1]: inactive | outcome [2]: inactive | Potency [3]: inactive | Potency [7]: inactive | Potency [8]: inactive | Potency [9]: inactive

Oc1ccc(O)cc1
Potency [1]: inactive | outcome [11]: inactive | Potency [12]: inactive | Potency [10]: inactive | outcome [13]: inactive | Potency [3]: inactive | outcome [14]: inactive | max response [15]: -23.4% (inactive) | Potency [7]: inactive | Potency (Papain (Carica papaya)): inactive | Potency [8]: 11.9 µM (active) | Potency [9]: 15 µM (active)

CCCOC(C(=O)OC1CCN(C)CC1)(c1ccccc1)c1ccccc1
Potency [1]: inactive | Potency [10]: inactive | Potency [3]: inactive | outcome [14]: inactive | Potency [6]: 3.47 µM (active) | Potency [7]: inactive

CN=C(NC#N)NCCSCc1csc(N=C(N)N)n1
Potency [1]: inactive | outcome [2]: inactive | Potency [3]: inactive | Potency [4]: inactive | Potency [8]: inactive | Potency [9]: inactive

COCc1c(C(C)C)nc(C(C)C)c(/C=C/[C@@H](O)C[C@@H](O)CC(=O)O)c1-c1ccc(F)cc1
Potency [1]: inactive | outcome [2]: inactive | Potency [4]: inactive | Potency [6]: inactive | Potency [8]: 0.335 µM (active) | Potency [9]: 0.211 µM (active)

C=C1C[C@H]2[C@@H]3C=C(C)C4=CC(=O)CC[C@]4(C)[C@H]3CC[C@]2(C)[C@@]1(OC(C)=O)C(C)=O
Potency [1]: inactive | outcome [2]: inactive | Potency [3]: inactive | Potency [4]: inactive | Potency [6]: inactive | Potency [8]: 23.7 µM (active) | Potency [9]: 4.22 µM (active)

CC(=O)N(O)CCCCCNC(=O)CCC(=O)N(O)CCCCCNC(=O)CCC(=O)N(O)CCCCCN
Potency [1]: inactive | outcome [2]: inactive | Potency [3]: inactive | Potency [4]: inactive | Potency [6]: inactive | Potency [7]: inactive | Potency [8]: 7.5 µM (active) and 5.25 µM (active) | Potency [9]: 4.73 µM (active) and 4.68 µM (active)

COC(=O)CCc1ccc(OCC(O)CNC(C)C)cc1 (centres undefined)
Potency [1]: inactive | outcome [2]: inactive | Potency [3]: inactive | Potency [4]: inactive | Potency [6]: inactive | Potency [7]: inactive | Potency [8]: inactive | Potency [9]: inactive

CC(=O)OCC(=O)[C@@]12N=C(C)O[C@@H]1C[C@H]1[C@@H]3CCC4=CC(=O)C=C[C@]4(C)[C@H]3[C@@H](O)C[C@@]12C
Potency [1]: inactive | outcome [2]: inactive | Potency [3]: inactive | Potency [4]: inactive | Potency [5]: inactive | Potency [6]: inactive | Potency [7]: inactive | Potency [9]: 150 nM (active) and 417 nM (active)

COc1cccc2c1C(=O)c1c(O)c3c(c(O)c1C2=O)C[C@@](O)(C(=O)CO)C[C@@H]3O[C@H]1C[C@H](N)[C@H](O)[C@H](C)O1
Potency [1]: inactive | outcome [2]: inactive | Potency [4]: inactive | Potency [7]: inactive | Potency [8]: 188 nM (active) and 33.2 nM (active) | Potency [9]: 150 nM (active) and 26.3 nM (active)

NCCC(O)(P(=O)(O)O)P(=O)(O)O
Potency [1]: inactive | outcome [2]: inactive | Potency [3]: inactive | Potency [5]: inactive | Potency [6]: inactive | Potency [7]: inactive | Potency [8]: inactive | Potency [9]: inactive

COc1cc(-c2ccc(=O)[nH]n2)ccc1OC(F)F
Potency [1]: inactive | outcome [2]: inactive | Potency [3]: inactive | Potency [4]: inactive | Potency [5]: inactive | Potency [8]: inactive | Potency [9]: inactive

COc1ccc(/C=C/C(=O)c2ccc(OC)cc2OC)cc1
Potency [1]: inactive | outcome [2]: inactive | Potency [3]: inactive | Potency [4]: inactive | Potency [7]: 4.36 µM (active) | Potency [8]: 11.9 µM (active) | Potency [9]: 10.6 µM (active)

COC(=O)[C@@H]1CC2=CC(=O)CC[C@]2(C)[C@@]23O[C@@H]2C[C@@]2(C)[C@@H](CC[C@@]24CCC(=O)O4)[C@H]13
Potency [1]: inactive | outcome [2]: inactive | Potency [3]: inactive | Potency [4]: inactive | Potency [5]: inactive | Potency [7]: inactive | Potency [8]: inactive | Potency [9]: inactive

Cc1ccccc1C(=O)Nc1ccc(C(=O)N2CCCC(N(C)C)c3ccccc32)cc1 (centres undefined)
Potency [1]: inactive | outcome [2]: inactive | Potency [3]: inactive | Potency [4]: inactive | Potency [6]: inactive | Potency [7]: inactive | Potency [8]: 5.78 µM (active) | Potency [9]: inactive and 5.15 µM (active)

NC(=NCCCCCCN=C(N)/N=C(\N)Nc1ccc(Cl)cc1)/N=C(\N)Nc1ccc(Cl)cc1
Potency [1]: inactive | outcome [2]: inactive | Potency [3]: inactive | Potency [4]: inactive | Potency [6]: 2.45 µM (active) | Potency [7]: 24.5 µM (active) | Potency [8]: 2.99 µM (active) and 3.65 µM (active) | Potency [9]: 5.96 µM (active) and 3.65 µM (active)

CCN1CCCC1=O
Potency [1]: inactive | outcome [2]: inactive | Potency [3]: inactive | Potency [5]: inactive | Potency [6]: inactive | Potency [7]: inactive | Potency [8]: inactive | Potency [9]: inactive

CC(=O)OCC(=O)[C@@]1(O)[C@H](C)C[C@H]2[C@@H]3CCC4=CC(=O)C=C[C@]4(C)[C@@]3(F)[C@@H](O)C[C@@]21C
Potency [1]: inactive | outcome [2]: inactive | Potency [4]: inactive | Potency [5]: inactive | Potency [6]: inactive | Potency [9]: 3.3 nM (active) and 12.9 nM (active)
